# Laboratory results published in PMC7862700, “An all-to-all approach to the identification of sequence-specific readers for epigenetic DNA modifications on cytosine”.
# Assays:
# Test in all cases: DAPPL (digital affinity profiling via proximity ligation, sequencing); 10 mM Tris-HCl pH 7.5, 50 mM NaCl, 1 mM DTT, 4% glycerol, room temperature, 30 min; GST-TFs on glutathione beads, 16-mer random dsDNA library, 0.1% formaldehyde crosslink after washing; high values mean tight binding
# Details in all cases: protein: recombinant; tags: N-terminal GST; dsDNA, one strand shown
# [1] = molecular target: T1, ELK1 (Homo sapiens, UniProt P19419 1-428)
# T1 sequence: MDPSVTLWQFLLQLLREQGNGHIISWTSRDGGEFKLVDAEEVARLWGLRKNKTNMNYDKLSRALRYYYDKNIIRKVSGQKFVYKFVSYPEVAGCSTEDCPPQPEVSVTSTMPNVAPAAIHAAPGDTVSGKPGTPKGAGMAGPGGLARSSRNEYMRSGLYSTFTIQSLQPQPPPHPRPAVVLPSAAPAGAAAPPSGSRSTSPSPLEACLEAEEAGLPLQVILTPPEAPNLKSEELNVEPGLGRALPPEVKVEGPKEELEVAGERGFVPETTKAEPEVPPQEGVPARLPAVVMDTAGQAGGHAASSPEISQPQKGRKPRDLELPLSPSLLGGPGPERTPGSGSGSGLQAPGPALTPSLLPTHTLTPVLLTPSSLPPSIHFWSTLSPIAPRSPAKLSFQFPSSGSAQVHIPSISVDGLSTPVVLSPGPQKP
# Outline: (§1)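 Human transcription factors fused to GST were expressed in yeast, captured on glutathione beads, given DNA barcodes and pooled with a GST-only negative control. Pools were incubated with 200 nmole of a 16-mer random double-stranded DNA library in Tris/NaCl/DTT/glycerol buffer at room temperature for 30 min. They were then washed, crosslinked with 0.1% formaldehyde, proximity-ligated (BsaI/T4 ligase, 1 h, 37 °C), PCR-amplified and sequenced on an Illumina NextSeq500. Binding signal is each 6-mer's read frequency for a factor divided by its frequency for the GST control.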
# [2] = molecular target: T2, GABPA (Homo sapiens, UniProt Q06546 1-454)
# T2 sequence: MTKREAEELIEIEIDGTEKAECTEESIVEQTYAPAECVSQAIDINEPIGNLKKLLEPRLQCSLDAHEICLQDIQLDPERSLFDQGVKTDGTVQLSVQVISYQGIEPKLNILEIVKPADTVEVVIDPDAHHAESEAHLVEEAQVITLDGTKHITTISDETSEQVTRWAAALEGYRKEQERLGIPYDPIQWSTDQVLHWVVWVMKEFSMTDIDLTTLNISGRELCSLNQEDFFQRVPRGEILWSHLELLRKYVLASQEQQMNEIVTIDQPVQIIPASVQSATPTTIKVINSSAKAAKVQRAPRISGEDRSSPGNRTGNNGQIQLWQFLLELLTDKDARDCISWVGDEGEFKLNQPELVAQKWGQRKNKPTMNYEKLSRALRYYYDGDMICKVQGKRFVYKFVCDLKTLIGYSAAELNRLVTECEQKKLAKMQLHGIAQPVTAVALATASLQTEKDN
# Outline: as §1
# [3] = molecular target: ELF1 (Homo sapiens, UniProt P32519 1-619)
# Outline: as §1
# [4] = molecular target: T3, EHF (Homo sapiens, UniProt Q9NZC4 1-300)
# T3 sequence: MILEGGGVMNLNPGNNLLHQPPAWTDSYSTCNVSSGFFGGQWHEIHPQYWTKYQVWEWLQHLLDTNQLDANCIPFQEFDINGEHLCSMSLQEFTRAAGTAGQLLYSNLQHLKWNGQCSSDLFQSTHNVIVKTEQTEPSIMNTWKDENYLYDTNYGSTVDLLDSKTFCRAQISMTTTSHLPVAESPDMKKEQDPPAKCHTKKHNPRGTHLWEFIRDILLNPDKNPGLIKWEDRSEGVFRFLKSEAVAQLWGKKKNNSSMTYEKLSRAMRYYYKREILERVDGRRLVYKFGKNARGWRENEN
# Outline: as §1
# [5] = molecular target: SPIB (Homo sapiens, UniProt Q01892 1-262)
# Outline: as §1
# [6] = molecular target: T4, ELK3 (Homo sapiens, UniProt P41970 1-407)
# T4 sequence: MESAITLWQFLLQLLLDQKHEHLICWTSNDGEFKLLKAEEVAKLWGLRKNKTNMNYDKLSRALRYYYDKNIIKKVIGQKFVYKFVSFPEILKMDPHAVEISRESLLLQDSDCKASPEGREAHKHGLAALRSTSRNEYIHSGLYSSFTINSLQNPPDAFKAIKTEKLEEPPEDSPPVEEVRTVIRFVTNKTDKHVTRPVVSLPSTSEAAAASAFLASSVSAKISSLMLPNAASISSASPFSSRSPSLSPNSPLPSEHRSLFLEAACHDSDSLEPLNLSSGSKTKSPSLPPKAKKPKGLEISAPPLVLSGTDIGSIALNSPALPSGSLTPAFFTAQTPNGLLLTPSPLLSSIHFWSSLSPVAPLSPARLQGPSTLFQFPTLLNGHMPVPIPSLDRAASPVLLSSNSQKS
# Outline: as §1
# [7] = molecular target: ETV5 (Homo sapiens, UniProt P41161 1-510)
# Outline: as §1
# [8] = molecular target: ELF4 (Homo sapiens, UniProt Q99607 1-663)
# Outline: as §1
# [9] = molecular target: T5, ELK4 (Homo sapiens, UniProt P28324-2 1-405)
# T5 sequence: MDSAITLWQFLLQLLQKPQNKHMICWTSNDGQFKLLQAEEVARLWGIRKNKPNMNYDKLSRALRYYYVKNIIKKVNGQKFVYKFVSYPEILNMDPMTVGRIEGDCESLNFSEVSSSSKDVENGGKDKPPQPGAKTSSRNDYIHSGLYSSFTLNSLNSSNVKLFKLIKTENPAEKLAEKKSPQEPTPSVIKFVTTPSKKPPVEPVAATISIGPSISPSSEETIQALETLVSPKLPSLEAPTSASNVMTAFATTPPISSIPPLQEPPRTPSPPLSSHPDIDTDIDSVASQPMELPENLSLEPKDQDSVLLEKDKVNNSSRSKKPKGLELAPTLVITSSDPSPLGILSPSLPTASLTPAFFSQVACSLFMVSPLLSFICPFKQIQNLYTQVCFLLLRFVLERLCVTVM
# Outline: as §1
# [10] = molecular target: T6, ELF3 (Homo sapiens, UniProt P78545 1-371)
# T6 sequence: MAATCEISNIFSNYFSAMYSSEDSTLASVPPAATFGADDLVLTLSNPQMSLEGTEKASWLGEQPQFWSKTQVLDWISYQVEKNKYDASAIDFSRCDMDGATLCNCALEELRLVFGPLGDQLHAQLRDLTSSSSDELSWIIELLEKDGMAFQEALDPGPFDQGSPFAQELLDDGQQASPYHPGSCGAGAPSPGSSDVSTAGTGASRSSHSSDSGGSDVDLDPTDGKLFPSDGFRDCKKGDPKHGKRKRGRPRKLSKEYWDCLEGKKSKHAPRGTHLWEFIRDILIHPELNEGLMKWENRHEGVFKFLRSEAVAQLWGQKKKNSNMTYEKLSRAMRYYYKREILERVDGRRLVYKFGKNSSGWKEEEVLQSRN
# Outline: as §1
# [11] = molecular target: T7, ERF (Homo sapiens, UniProt P50548 1-548)
# T7 sequence: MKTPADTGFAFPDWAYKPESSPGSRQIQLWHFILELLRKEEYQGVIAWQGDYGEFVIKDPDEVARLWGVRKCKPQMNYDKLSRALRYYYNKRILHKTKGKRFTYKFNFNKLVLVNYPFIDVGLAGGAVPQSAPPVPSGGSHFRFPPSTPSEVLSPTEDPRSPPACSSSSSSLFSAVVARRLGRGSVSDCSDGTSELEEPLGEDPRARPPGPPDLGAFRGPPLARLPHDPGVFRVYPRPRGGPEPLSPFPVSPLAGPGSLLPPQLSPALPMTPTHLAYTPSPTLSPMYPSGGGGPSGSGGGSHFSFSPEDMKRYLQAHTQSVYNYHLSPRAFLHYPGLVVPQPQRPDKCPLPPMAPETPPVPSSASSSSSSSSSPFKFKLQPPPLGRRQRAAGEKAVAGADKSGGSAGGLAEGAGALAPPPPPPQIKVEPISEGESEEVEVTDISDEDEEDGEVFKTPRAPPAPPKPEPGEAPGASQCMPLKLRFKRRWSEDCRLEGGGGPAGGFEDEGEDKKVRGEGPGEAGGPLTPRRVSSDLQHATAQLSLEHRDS
# Outline: as §1
# [12] = molecular target: T8, ETV3L (Homo sapiens, UniProt Q6ZN32 1-361)
# T8 sequence: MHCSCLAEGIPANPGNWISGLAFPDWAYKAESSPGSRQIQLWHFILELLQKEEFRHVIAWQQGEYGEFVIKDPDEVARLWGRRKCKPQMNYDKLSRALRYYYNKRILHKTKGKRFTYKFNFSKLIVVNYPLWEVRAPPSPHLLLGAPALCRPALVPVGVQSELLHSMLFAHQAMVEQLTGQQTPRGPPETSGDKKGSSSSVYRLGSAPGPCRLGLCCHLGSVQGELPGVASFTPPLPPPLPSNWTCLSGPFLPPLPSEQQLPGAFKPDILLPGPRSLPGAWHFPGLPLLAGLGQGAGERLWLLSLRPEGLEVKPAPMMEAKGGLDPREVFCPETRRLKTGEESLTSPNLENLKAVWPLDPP
# Outline: as §1
# [13] = molecular target: T9, ETS2 (Homo sapiens, UniProt P15036 1-469)
# T9 sequence: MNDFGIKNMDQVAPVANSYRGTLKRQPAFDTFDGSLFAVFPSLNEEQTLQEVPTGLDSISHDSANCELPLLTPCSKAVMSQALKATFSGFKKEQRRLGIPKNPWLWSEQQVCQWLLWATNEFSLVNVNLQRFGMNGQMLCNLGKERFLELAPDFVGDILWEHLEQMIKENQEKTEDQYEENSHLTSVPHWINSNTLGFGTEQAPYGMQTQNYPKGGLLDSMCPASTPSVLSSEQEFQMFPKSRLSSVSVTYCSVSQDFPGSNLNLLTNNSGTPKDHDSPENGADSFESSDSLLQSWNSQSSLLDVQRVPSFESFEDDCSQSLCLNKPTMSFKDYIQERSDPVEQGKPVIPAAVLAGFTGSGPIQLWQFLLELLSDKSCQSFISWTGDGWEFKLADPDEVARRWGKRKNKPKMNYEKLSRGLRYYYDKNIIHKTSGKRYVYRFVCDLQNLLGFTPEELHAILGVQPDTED
# Outline: as §1
# [14] = molecular target: T10, ETV7 (Homo sapiens, UniProt Q9Y603 1-341)
# T10 sequence: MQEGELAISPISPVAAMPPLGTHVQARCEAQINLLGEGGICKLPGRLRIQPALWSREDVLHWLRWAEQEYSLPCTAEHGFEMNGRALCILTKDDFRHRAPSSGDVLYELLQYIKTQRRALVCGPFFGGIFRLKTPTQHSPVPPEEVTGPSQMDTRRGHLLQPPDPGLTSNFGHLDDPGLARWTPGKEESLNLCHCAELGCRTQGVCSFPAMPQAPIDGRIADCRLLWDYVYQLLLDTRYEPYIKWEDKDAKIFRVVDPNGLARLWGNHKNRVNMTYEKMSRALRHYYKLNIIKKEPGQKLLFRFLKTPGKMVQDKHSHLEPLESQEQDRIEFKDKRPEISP
# Outline: as §1
# [15] = molecular target: ETV6 (Homo sapiens, UniProt P41212 1-452)
# Outline: as §1
# Sequence of SPIB (Q01892 whole entry): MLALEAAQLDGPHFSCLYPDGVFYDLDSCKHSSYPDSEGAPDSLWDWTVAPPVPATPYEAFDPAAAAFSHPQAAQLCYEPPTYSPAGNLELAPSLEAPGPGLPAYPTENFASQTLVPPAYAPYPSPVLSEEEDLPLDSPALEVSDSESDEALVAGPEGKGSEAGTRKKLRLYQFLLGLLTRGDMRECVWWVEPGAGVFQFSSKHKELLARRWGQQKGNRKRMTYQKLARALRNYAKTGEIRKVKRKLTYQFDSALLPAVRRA
# Sequence of ETV5 (P41161 whole entry): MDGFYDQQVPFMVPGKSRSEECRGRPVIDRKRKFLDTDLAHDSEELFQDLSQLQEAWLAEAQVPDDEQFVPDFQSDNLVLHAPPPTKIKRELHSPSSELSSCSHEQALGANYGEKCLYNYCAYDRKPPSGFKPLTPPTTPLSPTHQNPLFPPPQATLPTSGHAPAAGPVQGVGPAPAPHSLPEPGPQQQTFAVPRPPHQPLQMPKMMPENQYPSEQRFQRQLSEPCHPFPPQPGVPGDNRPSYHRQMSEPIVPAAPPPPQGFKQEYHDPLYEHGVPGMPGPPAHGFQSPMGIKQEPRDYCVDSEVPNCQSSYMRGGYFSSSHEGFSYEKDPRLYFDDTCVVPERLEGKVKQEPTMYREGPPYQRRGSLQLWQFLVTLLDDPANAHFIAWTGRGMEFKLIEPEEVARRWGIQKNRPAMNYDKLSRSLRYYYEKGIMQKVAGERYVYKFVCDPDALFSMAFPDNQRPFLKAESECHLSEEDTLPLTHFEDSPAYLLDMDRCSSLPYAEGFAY
# Sequence of ELF1 (P32519 whole entry): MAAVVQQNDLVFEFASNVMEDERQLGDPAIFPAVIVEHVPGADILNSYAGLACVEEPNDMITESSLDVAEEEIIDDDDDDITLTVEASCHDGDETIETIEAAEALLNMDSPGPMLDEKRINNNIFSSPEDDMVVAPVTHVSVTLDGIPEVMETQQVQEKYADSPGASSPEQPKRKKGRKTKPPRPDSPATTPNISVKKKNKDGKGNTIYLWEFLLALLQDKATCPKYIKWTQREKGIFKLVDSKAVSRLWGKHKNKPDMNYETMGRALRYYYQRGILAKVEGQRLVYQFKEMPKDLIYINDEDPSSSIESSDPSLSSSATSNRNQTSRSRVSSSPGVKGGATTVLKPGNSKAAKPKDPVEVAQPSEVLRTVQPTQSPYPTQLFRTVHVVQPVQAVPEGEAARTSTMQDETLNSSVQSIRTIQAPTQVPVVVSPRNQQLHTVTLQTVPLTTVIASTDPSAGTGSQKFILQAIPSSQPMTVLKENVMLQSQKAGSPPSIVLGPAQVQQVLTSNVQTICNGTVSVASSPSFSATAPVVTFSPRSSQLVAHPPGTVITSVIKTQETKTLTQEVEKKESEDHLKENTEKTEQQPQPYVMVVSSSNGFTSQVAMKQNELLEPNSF
# Sequence of ELF4 (Q99607 whole entry): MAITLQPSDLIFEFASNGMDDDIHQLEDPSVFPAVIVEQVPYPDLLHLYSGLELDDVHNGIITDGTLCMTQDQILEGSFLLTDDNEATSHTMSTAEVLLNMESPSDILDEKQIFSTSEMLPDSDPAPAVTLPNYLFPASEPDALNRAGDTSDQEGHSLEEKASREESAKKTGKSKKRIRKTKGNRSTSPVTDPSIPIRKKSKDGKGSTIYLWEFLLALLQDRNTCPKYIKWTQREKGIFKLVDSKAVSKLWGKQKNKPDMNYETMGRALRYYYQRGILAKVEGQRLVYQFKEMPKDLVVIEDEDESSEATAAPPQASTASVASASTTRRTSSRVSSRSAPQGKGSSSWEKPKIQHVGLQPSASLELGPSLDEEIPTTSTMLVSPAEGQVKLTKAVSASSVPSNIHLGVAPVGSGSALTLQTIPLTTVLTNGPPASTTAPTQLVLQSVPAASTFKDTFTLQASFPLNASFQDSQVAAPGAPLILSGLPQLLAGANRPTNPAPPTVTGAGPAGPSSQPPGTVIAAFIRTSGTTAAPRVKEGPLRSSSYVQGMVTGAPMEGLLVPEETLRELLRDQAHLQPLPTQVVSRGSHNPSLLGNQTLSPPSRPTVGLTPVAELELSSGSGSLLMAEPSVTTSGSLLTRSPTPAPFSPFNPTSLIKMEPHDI
# Sequence of ETV6 (P41212 whole entry): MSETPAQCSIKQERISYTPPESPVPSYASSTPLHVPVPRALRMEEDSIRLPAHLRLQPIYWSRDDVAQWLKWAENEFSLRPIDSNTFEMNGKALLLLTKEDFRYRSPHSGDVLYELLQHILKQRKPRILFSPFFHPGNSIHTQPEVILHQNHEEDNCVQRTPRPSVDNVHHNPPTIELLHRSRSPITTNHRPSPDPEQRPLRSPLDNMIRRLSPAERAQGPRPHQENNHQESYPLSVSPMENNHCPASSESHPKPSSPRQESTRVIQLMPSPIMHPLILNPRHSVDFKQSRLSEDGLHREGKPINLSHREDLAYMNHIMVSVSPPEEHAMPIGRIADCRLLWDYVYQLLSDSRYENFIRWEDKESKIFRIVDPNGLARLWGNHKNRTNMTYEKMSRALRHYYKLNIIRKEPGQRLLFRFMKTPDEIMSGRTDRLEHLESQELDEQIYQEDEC
sequence,measurement,setting,value
TCGAAC,binding signal,[1],"1.01 fold enrichment (6-mer frequency, TF over GST control)"
same,binding signal,[2],"1.02 fold enrichment (6-mer frequency, TF over GST control)"
same,binding signal,[3],"1.09 fold enrichment (6-mer frequency, TF over GST control)"
same,binding signal,[4],"1.07 fold enrichment (6-mer frequency, TF over GST control)"
same,binding signal,[5],"1.03 fold enrichment (6-mer frequency, TF over GST control)"
same,binding signal,[6],"1.06 fold enrichment (6-mer frequency, TF over GST control)"
same,binding signal,[7],"1.01 fold enrichment (6-mer frequency, TF over GST control)"
same,binding signal,[8],"1.01 fold enrichment (6-mer frequency, TF over GST control)"
same,binding signal,[9],"1.05 fold enrichment (6-mer frequency, TF over GST control)"
same,binding signal,[10],"1.05 fold enrichment (6-mer frequency, TF over GST control)"
same,binding signal,[11],"1.07 fold enrichment (6-mer frequency, TF over GST control)"
same,binding signal,[12],"1.07 fold enrichment (6-mer frequency, TF over GST control)"
same,binding signal,[13],"1.03 fold enrichment (6-mer frequency, TF over GST control)"
same,binding signal,[14],"1.04 fold enrichment (6-mer frequency, TF over GST control)"
same,binding signal,[15],"1 fold enrichment (6-mer frequency, TF over GST control)"
